# Assay results from PubChem BioAssay AID720700 (The Scripps Research Institute Molecular Screening Center, 2013).
# Out of some 370,000 compounds screened, about 3,100 (0.84%) were called active. Only a selection was taken, and actives are over-represented in it overall. A number with no mark means an inactive call. No stated cut-off is given here; in the data, active means inhibition above about 9.5%; inactive means the rest.
# Molecular target: 1-phosphatidylinositol 4,5-bisphosphate phosphodiesterase gamma-1 (Homo sapiens) (UniProt P19174)
# Sequence (P19174 whole entry, looked up): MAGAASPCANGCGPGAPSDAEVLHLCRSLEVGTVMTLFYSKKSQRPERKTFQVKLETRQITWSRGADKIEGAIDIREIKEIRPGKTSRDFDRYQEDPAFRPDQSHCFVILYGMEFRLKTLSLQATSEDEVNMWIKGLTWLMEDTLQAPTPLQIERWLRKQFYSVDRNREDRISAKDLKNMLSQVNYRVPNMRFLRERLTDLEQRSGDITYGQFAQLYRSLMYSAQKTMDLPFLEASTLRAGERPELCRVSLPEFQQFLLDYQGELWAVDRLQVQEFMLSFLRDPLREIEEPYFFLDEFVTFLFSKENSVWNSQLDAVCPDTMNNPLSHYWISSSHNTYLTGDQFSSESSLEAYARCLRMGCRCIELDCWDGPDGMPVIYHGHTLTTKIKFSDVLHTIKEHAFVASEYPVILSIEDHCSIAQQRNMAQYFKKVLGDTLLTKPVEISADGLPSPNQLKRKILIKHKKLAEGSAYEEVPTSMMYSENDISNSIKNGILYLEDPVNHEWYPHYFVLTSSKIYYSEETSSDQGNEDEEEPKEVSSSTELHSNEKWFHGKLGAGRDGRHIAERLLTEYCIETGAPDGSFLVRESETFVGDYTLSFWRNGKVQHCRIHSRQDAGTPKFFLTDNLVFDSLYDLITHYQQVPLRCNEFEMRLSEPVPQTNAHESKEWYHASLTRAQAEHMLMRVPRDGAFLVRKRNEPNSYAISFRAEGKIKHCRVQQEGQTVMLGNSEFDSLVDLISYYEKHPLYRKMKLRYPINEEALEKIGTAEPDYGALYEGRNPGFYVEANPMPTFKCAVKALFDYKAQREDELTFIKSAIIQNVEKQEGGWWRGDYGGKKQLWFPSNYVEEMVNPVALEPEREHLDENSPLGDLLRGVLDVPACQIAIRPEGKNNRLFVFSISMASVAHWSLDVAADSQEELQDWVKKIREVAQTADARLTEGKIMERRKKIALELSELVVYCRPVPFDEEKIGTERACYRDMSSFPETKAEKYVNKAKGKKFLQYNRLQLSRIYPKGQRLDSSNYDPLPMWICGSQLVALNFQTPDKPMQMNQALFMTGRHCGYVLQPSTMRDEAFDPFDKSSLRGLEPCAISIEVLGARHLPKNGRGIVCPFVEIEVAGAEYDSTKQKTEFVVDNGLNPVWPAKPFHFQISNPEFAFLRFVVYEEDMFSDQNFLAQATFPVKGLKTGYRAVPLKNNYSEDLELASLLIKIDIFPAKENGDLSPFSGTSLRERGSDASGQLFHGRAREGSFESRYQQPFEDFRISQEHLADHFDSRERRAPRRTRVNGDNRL
# Assay: blockers of human PLCG1 activity – biochemical, fluorescence, purified enzyme, primary screen (AID 720700)
# Settings: purified PLC-gamma1, fluorogenic substrate, at 12.2 µM, hits give high values
row,Compound,inhibition
1,COc1ccccc1C(=O)N1CCNC(=O)C1CC(=O)Nc1ccc(Cl)cc1 (stereo unspecified),7.83%
2,Cc1cc(C)nc(NC(=S)N2CCN(c3ccc(C(F)(F)F)cn3)CC2)c1,0.58%
3,CC(=O)C1(C(=O)Nc2nccs2)CC(c2ccccc2C(F)(F)F)=NO1 (stereo unspecified),-4.24%
4,Nn1c(SCC(=O)Nc2cccc3ccccc23)nnc1-c1cc(-c2ccc(F)cc2)n[nH]1,-1.09%
5,CC(=O)c1cccc(OCC(=O)OCC(=O)Nc2cc(S(=O)(=O)N3CCCCC3)ccc2C)c1,1.9%
6,CCN(CC)Cc1csc2ccc(Br)cc12,9.63% (active)
7,O=C(NCc1cccnc1)c1cc(C2CCCN(C(=O)CCCc3ccccc3)C2)on1 (stereo unspecified),3.28%
8,CN1C[C@]2(C=C3CCCCC3n3c(=O)n(-c4ccccc4)c(=O)n32)N=C1NC(=O)c1ccccc1 (stereo partly specified),-0.41%
9,COC(=O)C1=CN(c2ccc(F)c(F)c2)C=C(C(=O)OC)C1c1ccc([N+](=O)[O-])cc1,1.3%
10,Cc1ccnc(SCC(=O)Nc2cccc(S(=O)(=O)N3CCOCC3)c2)n1,1.32%
11,O=S(=O)(Nc1ncccn1)c1ccc(NS(=O)(=O)c2cccc(Cl)c2Cl)cc1,4.05%
12,CCOC(=O)N1CCN(C(=O)C[C@@H]2C(=O)N(CCc3ccc(Cl)cc3)C3=CCCC[C@]32C(=O)OCC)CC1,2.91%
13,COc1ccc(/C(C)=N/N2CCOCC2)c(O)c1,15.9% (active)
14,CN(CCO)c1cccc2c1S(=O)(=O)N(Cc1cn(Cc3ccc(C(F)(F)F)cc3)nn1)Cc1ccccc1O2,-12.9%
15,C=CCN1C(=O)[C@@H](CC(=O)NCC2CCCCC2)[C@]2(C(=O)OC)CCCCC=C12,-0.08%
16,COCCCNC(=O)C[C@H]1C[C@@]2(C(=O)OC)C(=C[C@H](C(C)(C)C)O[C@@H]2C)N(Cc2ccc(Cl)cc2Cl)C1=O,1.11%
17,O=S1(=O)c2c(cccc2N2CC[C@H](O)C2)O[C@@H]2CCN1C2,-2.5%
18,Cc1cc(=O)[nH]c(SCC(=O)Nc2ccc(Cl)cc2C)n1,3.72%
19,COc1ccc(C#CCNCc2ccc(OC)cc2OC)cc1,2.01%

row,Compound,inhibition
1,CN(C)/C=C(/C(=O)c1ccc(Cl)cc1)S(=O)(=O)c1ccccc1,11.6% (active)
2,Cc1n[nH]c(=O)n1-c1ccc(Oc2ccccc2)cc1,-0.23%
3,CCc1c(C)n([O-])c2c([n+]1=O)CCCCC2,11% (active)
4,CCCCn1c(SCC(=O)N2CCCC2=O)nc2cc(S(N)(=O)=O)ccc21,9.56% (active)
5,COC(=O)[C@]12C[C@H](CC(=O)NCc3ccccc3)C(=O)N(CCC3=CCCCC3)C1=C[C@H](C(C)C)O[C@@H]2C1CC1,4.87%
6,CCOC(=O)Nc1ccc(S(=O)(=O)N(C)C(C)C)cc1,0.75%
7,C=CCOc1ccc(Cl)cc1CNCCCN1CCOCC1,10.7% (active)
8,CCOc1ccc(N(CC(=O)Nc2c(C)n(C)n(-c3ccccc3)c2=O)S(=O)(=O)c2ccc(Cl)s2)cc1,1.1%
9,COc1ccc(C(=O)CSc2nnc(-c3cnccn3)n2-c2ccc(C)cc2)cc1,-2.8%
10,COC(=O)CN1C(=O)C(O)=C(C(C)=O)C1c1ccc([N+](=O)[O-])cc1 (stereo unspecified),10.5% (active)
11,O=C(c1cccc(N2CCCC2=O)c1)N1CCOCC1,-4.42%
12,O=C(NCCc1c[nH]c2ccccc12)OCc1cn(-c2c(F)cccc2F)nn1,-2.05%
13,Cc1c(C#N)c2ncn(CC#N)c(=O)c2n1-c1ccccc1,9.69% (active)
14,O=C1/C(=C\c2ccsc2)NC(=S)N1c1ccccc1,9.99% (active)
15,Fc1ccc(OCc2nn3c(Cn4nnc5ccccc54)nnc3s2)cc1,-2.02%
16,C=C1C(C(C)C)N(C)C2=NC(c3ccccc3)CC(=O)N12 (stereo unspecified),-2.56%
17,CCc1ccc(-c2nc(SCC(=O)NC3CCCC3)n[nH]2)cc1,9.58% (active)
18,Cc1ccc(-n2ncc3c2CC(C)(C)CC3NC(=O)Cc2c(C)noc2C)cc1 (stereo unspecified),0.61%
19,Cc1ccc(S(=O)(=O)N2CCN(C(=O)Cc3sc(C)nc3-c3ccc(F)cc3)CC2)c(C)c1,-4.71%

row,Compound,inhibition
1,O=C1CCC(C(=O)OCC(=O)Nc2ccc(OC(F)F)cc2)=NN1,3.57%
2,C[C@H]1CCC/C=C/C(=O)c2c(O)cc(O)cc2CC(=O)O1,-3.4%
3,COC(=O)C[C@@H]1CC[C@H]2[C@@H](COc3ccc(NS(=O)(=O)CC(F)(F)F)cc3C(=O)N2C)O1,0.55%
4,CC(=O)OCCN1CCCC12CCC(c1ccccc1)CC2 (stereo unspecified),-1.82%
5,O=C(CSc1nnc(-c2ccccc2)n1Cc1ccco1)Nc1ccccc1-c1ccccc1,8.54%
6,CC(C)CCn1cnc2c1c(=O)n(CC(=O)NC(N)=O)c(=O)n2Cc1ccccc1,2.87%
7,C=CC[C@@H](CC(=O)N[C@@H](CO)Cc1ccccc1)C(=O)N[C@H](COC(=O)[C@H](CC=C)CC(=O)OC(C)(C)C)Cc1ccccc1,0.69%
8,COc1ccc(C=C2CCC3C(CCCC34OCCO4)C2=O)cc1 (stereo unspecified),3.51%
9,CCn1c2ccccc2c2cc(NC(=O)CSc3nnc(-c4ccccc4)n3-c3ccc(C)cc3)ccc21,-1.61%
10,C=CCN1C(=O)[C@@H](CC(=O)N2CCN(C(=O)OCC)CC2)[C@]2(C(=O)OCC)CCCCC/C=C/12,-1.67%
11,CS(=O)(=O)N(CC(O)Cn1c2ccccc2c2ccccc21)c1cccc2ccccc12 (stereo unspecified),-10.8%
12,Cc1ccc(NC(=S)N(Cc2ccco2)C(C)c2cccs2)cc1 (stereo unspecified),9.84% (active)
13,CCCC1CCC2(CCCN2CCOC(=O)NCc2ccccc2)CC1 (stereo unspecified),2.03%
14,Cc1c(C(=O)c2cccc([N+](=O)[O-])c2)c2ccccn2c1CCC#N,11.7% (active)
15,C#CCNC(=O)C[C@H]1C[C@@]2(C(=O)OC)C(=C[C@H](C(C)C)O[C@@H]2C2CC2)N(Cc2ccco2)C1=O,0.18%
16,CCCCCCN1CCS(=O)(=O)N(Cc2ccc(C(F)(F)F)cc2)C(C(=O)OC)C1 (stereo unspecified),-2.36%
17,COC(=O)c1cc(S(=O)(=O)N2CCN(C(=O)C3CCCO3)CC2)cn1C (stereo unspecified),0.5%
18,Cc1ccc(C)c(-n2c(SCC(=O)O)nc3sc4c(c3c2=O)CCCC4)c1,1.35%
